Source: PubChem (The Scripps Research Institute Molecular Screening Center)
sPLA2-III inh: human group III sPLA2 inhibitors, primary screen, biochemical, QFRET, BODIPY PC-A2 liposome substrate | QFRET BODIPY PC-A2 liposome hydrolysis, fluorescence | hit rate 0.56% among 370,000 | inhibition, % at 12.2 µM | AID 743126, 2013 | Group 3 secretory phospholipase A2 (Homo sapiens), Q9NZ20;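 active = inhibition above mean plus 3 SD of compounds lying within the high and low control bounds, cut at about 19% in these data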;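 note: 0% = median of test compound wells and 100% = no enzyme DMSO wells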
MOR-DOR ag: agonists of OPRM1-OPRD1 heterodimerization, primary screen, cell-based, luminescence; hit rate 0.3% among 340,000; activation, % at 9.3 µM; cells; AID 504326, 2011; in the data active = activation above about 18%;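 note: 0% = vehicle-treated cells and 100% = reference agonist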
HTR2A ag: mouse Htr2a agonists via beta-arrestin recruitment, primary screen, cell-based, luminescence. 5-hydroxytryptamine receptor 2A (Mus musculus), P35363. CHO-K1 mHTR2A beta-arrestin complementation; percent of 30 µM serotonin response. activation, % at 7.6 µM. hit rate 0.66% among 360,000;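 active = activation above a run cutoff, the mean activation of all tested compounds plus 3 SD, cut at about 14% in these data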;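 note: 0% = plate median of compound wells and 100% = 30 µM serotonin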
HTR5A inv ag: HTR5A inverse agonists in luminescence cell assay, primary screen, counter-screen for OPRM1-OPRD1 heterodimer inverse agonist project, full-deck HTS. inhibition, % at 9.3 µM. hit rate 0.083% among 340,000. HTR5A cell line, inverse agonism. AID 504634, 2011; in the data active = inhibition mostly above about 23%, no sharp cut-off; inactive = mostly below about 18%;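 note: 0% = cells with DMSO and 100% = no-cell wells with DMSO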
HTR5A ag: HTR5A agonists in luminescence cell assay, primary screen, counter-screen for OPRM1-OPRD1 heterodimer agonist project, full-deck HTS | 5-hydroxytryptamine receptor 5A (Homo sapiens), P47898 | cell-based | activation, % at 9.3 µM | hit rate 0.61% among 340,000; in the data active = activation mostly above about 9.5%, no sharp cut-off; inactive = mostly below about 7.6%;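 note: 0% = cells with vehicle only and 100% = reference agonist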
MOR-DOR inv ag: inverse agonists of MOR-DOR heterodimerization, primary screen, cell-based, luminescence | Mu-type opioid receptor (Homo sapiens) + Delta-type opioid receptor (Homo sapiens), … | cell-based MOR-DOR heterodimer luminescence, inverse agonism | inhibition, % at 9.3 µM | hit rate 0.21% among 340,000 | AID 504357, 2011; in the data active = inhibition above about 22%, passing the limit was not always enough;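 note: 0% = cells with DMSO and 100% = wells without cells with DMSO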
MOR ag counter: OPRM1 agonists via beta-arrestin recruitment, confirmation, counter-screen for mouse HTR2A agonist project, cell-based, luminescence, single concentration | AID 624380, 2012 | hit rate 5.3% among 2,300 | U2OS OPRM1 beta-arrestin PathHunter; DMSO 0%, DAMGO 9.3 µM 100% | activation, % at 9.3 µM | shares compounds with HTR2A ag;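 active = mean activation above the mean of DMSO-only wells plus 3 SD, cut at about 0.5% in these data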
Target sequence (P35372 whole entry, looked up): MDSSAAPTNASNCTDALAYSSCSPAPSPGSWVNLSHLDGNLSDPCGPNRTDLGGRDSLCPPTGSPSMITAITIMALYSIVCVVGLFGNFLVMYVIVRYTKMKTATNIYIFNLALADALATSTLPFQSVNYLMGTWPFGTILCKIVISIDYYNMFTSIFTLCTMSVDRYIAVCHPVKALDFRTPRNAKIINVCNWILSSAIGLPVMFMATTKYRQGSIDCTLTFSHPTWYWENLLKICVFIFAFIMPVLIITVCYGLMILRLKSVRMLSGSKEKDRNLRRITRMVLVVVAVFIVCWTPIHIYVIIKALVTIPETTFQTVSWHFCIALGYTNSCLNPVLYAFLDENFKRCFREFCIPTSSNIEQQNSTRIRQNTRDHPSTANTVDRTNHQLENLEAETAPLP
m5-HT2A ag conf: mouse HTR2A agonists, beta-arrestin recruitment, confirmation, cell-based, luminescence, CHO-K1 PathHunter, triplicate; shares compounds with HTR2A ag; DMSO 0%, 30 µM serotonin 100%; activation, % at 7.6 µM; hit rate 19% among 2,300;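 active = mean activation across triplicates above the hit threshold derived in the original primary screen, cut at about 15% in these data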
Active calls of the source: *; . = no result given. Hits are enriched below; roughly 2.2% of the tested compounds scored in any of these assays.

SMILES	sPLA2-III inh	MOR-DOR ag	HTR2A ag	HTR5A inv ag	HTR5A ag	MOR-DOR inv ag	MOR ag counter	m5-HT2A ag conf
CC(CCc1ccccc1)NC(=O)c1ccccc1Cl (stereo not given)	-1	-1	24*	3	-1	6	0	-4
Cc1cccc(-n2ncc3c2CCCC3NC(=O)C2(C(N)=O)CC2)c1C (stereo not given)	7	0	15*	-16	6	0	0	0
COc1ccc2sc(N(CCCN(C)C)C(=O)c3ccc(S(=O)(=O)N4CCCC4)cc3)nc2c1	-12	-1	-1	14	5	6	.	.
Clc1ccc(CN2CCN(c3ncccn3)CC2)cc1	7	-3	29*	-12	4	13	0	117*
NC(=O)CC(NC(=O)c1ccccc1)c1ccc(NC2CCCCC2)c([N+](=O)[O-])c1 (stereo not given)	7	2	-1	9	16	-10	.	.
CCN1C(=O)C(O)(C2COC(C)(C)CC2=O)c2ccccc21 (stereo not given)	1	-3	1	7	2	15	.	.
Cc1cccc(N2CCN(C(=S)Nc3ccc4nc(N5CCOCC5)cc(C)c4c3)CC2C)c1 (stereo not given)	14	5	16*	5	1	-30	0	0
O=C(CSc1nnc(-c2cccc(Cl)c2)n1Cc1ccco1)c1ccc(F)cc1	-52	.	.	.	.	.	.	.
Cc1ccc(-c2nnc(Nc3ccc4c(c3)OCO4)c3ccccc23)cc1S(N)(=O)=O	-7	-3	15*	-3	1	16	0	4
COc1cccc(CNC(=S)OC2CCC23CCC(c2ccccc2)CC3)c1 (stereo not given)	2	.	.	.	.	.	.	.
COC(=O)c1c(-c2ccc(OC)cc2)c2c(c3c4cc(OC)ccc4n(S(=O)(=O)c4ccc(C)cc4)c13)C(=O)N(C)C2	5	.	.	.	.	.	.	.
CC(C)(C)c1ccc(-c2nnc(SCc3ccccc3)n2Cc2ccco2)cc1	-7	.	.	.	.	.	.	.
CCn1c(=O)n2n(c1=O)[C@]1(C=C(C)C2)CN(Cc2ccc(OC)cc2OC)C(NC(=O)c2ccccc2)=N1	18	.	.	.	.	.	.	.
Cc1ccc(-n2c(SCC(=O)c3ccc(F)cc3)nnc2-c2cccnc2)cc1	-55	.	.	.	.	.	.	.
Cc1cc(C)c(C#N)c(OCC2CCCO2)n1 (stereo not given)	6	.	15*	.	.	.	-1	-1
COc1ccc(/C=N/NC(=O)c2ccc(Cn3cc([N+](=O)[O-])cn3)o2)c(OC)c1C	5	-2	-1	4	-2	9	.	.
C[n+]1cc(C(O)(c2ccccc2)c2ccccc2)n2ccccc21	5	.	.	.	.	.	.	.
CC(c1ccccc1)n1cc(C(=O)NCCCN2CCCC2)nn1 (stereo not given)	1	.	.	.	.	.	.	.
CC(C)(C)N(Cc1ccc2c(c1)OCO2)C(=O)/C=C\S(=O)c1ccccc1 (stereo not given)	-3	-2	19*	14	-4	12	-1	2
COc1ccc(-n2c(N)c(C(=O)NCc3ccco3)sc2=S)cc1	7	-3	-5	-23	5	16	.	.
S=c1[nH]nc(C2CCCCC2)n1/N=C/c1ccccc1Br	11	3	6	5	-1	-13	.	.
Cc1nc2cc(Cl)c([N+](=O)[O-])cc2s1	-4	0	19*	2	2	2	-1	-1
Cc1ccc(/C=N/NC(=O)CN2C(=O)CSc3ccccc32)o1	-4	-1	20*	-5	-2	5	-1	-3
c1ccc(-c2nnc(N3CCN(c4ccccn4)CC3)c3ccccc23)cc1	0	0	9	-1	0	1	.	.
CCCCn1c(-c2csc3c2CCCC3)n[nH]c1=S	19	.	.	.	.	.	.	.
SMILES	sPLA2-III inh	MOR-DOR ag	HTR2A ag	HTR5A inv ag	HTR5A ag	MOR-DOR inv ag	MOR ag counter	m5-HT2A ag conf
Cc1cc(NCC2CCCO2)n2c(nc3ccccc32)c1C#N (stereo not given)	4	-1	-3	-20	1	6	.	.
CCCCC(=O)Nc1cc2nn(-c3ccc(OC)cc3)nc2cc1C	-3	-1	15*	19	1	5	0	-2
Cn1c(N)c(C(=O)COC(=O)CCC2CCCC2)c(=O)n(C)c1=O	0	3	20*	4	-1	-12	0	-5
CN(C(=O)c1cccc(NC(=O)Cc2ccc(NC(=O)C3CCN(C(=O)C4CCCCC4)CC3)cc2)c1)C1CC1	-18	-2	16*	-12	3	10	0.7*	5
CC1CN(Cc2ccccc2)C(=O)N(c2ccccc2)C1=O (stereo not given)	1	-3	7	-18	5	14	.	.
O=c1[nH]c(C2CCN(S(=O)(=O)c3ccc(F)cc3)CC2)nc2c1nnn2Cc1ccc2c(c1)OCCO2	-39	0	15*	-6	2	2	-1	-4
COc1nc(OC)nc(N2CCC(C(=O)NCc3cccc(OC)c3OC)CC2)n1	2	.	.	.	.	.	.	.
CC(=O)Nc1ccc(S(=O)(=O)N2CC(=O)NC(=O)C2)cc1	2	0	20*	-12	-1	-2	0	-4
CCn1c(SCC(=O)Nc2ccc(OC)c(OC)c2)nc2c(c1=O)SCC2	13	-3	17*	5	-1	10	-1	-4
Nc1ccc(-c2nc(-c3ccccc3)nc3ccccc23)cc1	-2	3	3	-10	3	-13	.	.
CCOC(=O)C1(Cc2cccc(Cl)c2)CCCN(C(=O)c2cc(C)n(C)n2)C1 (stereo not given)	1	-4	17*	0	-1	19	-1	-2
